L major viab – Leishmania major promastigote growth inhibition, primary screen; Leishmania major promastigotes, resazurin fluorescence viability; inhibition, % at 10 µM; hit rate 9% among 200,000; AID 1063, 2008; in the data active = inhibition above about 50%;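 also: promastigotes grown with compound for 44 hours at 28 °C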
PTEN del growth – growth suppression of PTEN-null HCT116, primary screen, cell-based, CellTiter-Glo. HCT116 PTEN-null viability, 60 h; hits give low values. viability, % at 10 µM. hit rate 1.2% among 140,000. AID 827, 2007;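 active = viability at or below a set limit, 4 SD under the median of all tested compounds, cut at about 3.7% in these data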;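 also: PTEN knockout HCT116 line with beta catenin targeted HCT116 as companion control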
bCat KO growth – primary screen for growth suppressors in beta-catenin knockout HCT116 cells (colon tumor, human). HCT116 beta-catenin knockout viability, CellTiter-Glo, 60 h; hits give low values. viability, % at 10 µM. hit rate 1.5% among 140,000. AID 818, 2007;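 active = viability at or under a set limit, the compound median less 4 SD, cut at about 6% in these data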;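 also: 0% = Hyamine 1622 control at 20 µM and 100% = untreated cell control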
Ins promoter up – insulin promoter activators in MIN6 cells, imaging, high-content screening, mouse beta cells; MIN6 insulin promoter-GFP reporter; hits give high values; z-score at 5 µM; hit rate 0.3% among 190,000; AID 1625, 2009;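 active = z-score above 3 at 5 µM with at least 500 cells counted in the well; inconclusive = wells under 500 cells, flagged as cytotoxic or low count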
Autophagy mod – autophagy modulators in MEF cells, primary screen, imaging, high-content, MEF GFP-LC3; calls only at 10 µM (by protocol); MEF GFP-LC3 puncta imaging; test concentration mostly 10 µM; hit rate 0.98% among 190,000;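 active = percentage of spot-positive cells more than 3 SD above its plate mean, without a fluorescence outlier flag or 80% toxicity; inconclusive = no clear call, values can overlap the other calls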;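 also: spot-positive cell cutoff set from DMSO-treated cells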
Insulin prom inh – inhibitors of insulin promoter-driven GFP, primary screen, imaging, TRM-6 cells (human fetal islet line), eGFP reporter, cell count | reporter expression induced with tamoxifen | inhibition, % at 2 µM | hit rate 0.9% among 130,000 | AID 1273, 2008;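 active = inhibition above the mean plus 3 SD, with well images judged a real hit on visual review, cut at about 60% in these data, passing the limit was not always enough; inconclusive = inhibition over the cutoff but images rejected on review; inactive = inhibition not above the cutoff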
Lmaj promast 1uM – Leishmania major promastigote growth inhibition, confirmation, 1 µM repeat of primary hits; shares compounds with L major viab; L. major promastigote growth, resazurin fluorescence, 48 h; inhibition, % at 1 µM; hit rate 13% among 1,100; AID 1258, 2008;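 active = inhibition above about 50% in both repeat tests, limit read from the data; inconclusive = one repeat under the set limit, the other over it; inactive = both repeats under the set limit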
An asterisk follows results filed as active; i = inactive; ? = inconclusive; nt = not tested or not shown; + = active, no number. The list is not random: actives were taken first. Their share in the collection is about 9.6%.

SMILES	L major viab	PTEN del growth	bCat KO growth	Ins promoter up	Autophagy mod	Insulin prom inh	Lmaj promast 1uM
Cc1ccc(-c2csc(=S)n2CC(=O)OCC(=O)NC(C)C(C)C)cc1 (configuration not stated)	63.6*	87.3	81.0	0.81	i	13.9	-19.1
On1onc2c3cc(-c4ccccc4)nc3ccc21	100.4*	1.2*	1.8*	?	i	-127.3	-22.3
CCOC(=O)c1cnc2c(OC)cccc2c1Nc1ccc2c(c1)OCCO2	52.9*	23.0	28.2	-0.72	i	20.0	12.6
Cc1[nH]nc(-c2ccc(OCc3cnn(-c4ccccc4)c3)cc2O)c1Oc1ccccc1F	-2.0	69.9	77.6	-0.93	i	nt	nt
CCc1c(C)c(C#N)c2nc3ccccc3n2c1-n1nc(C)cc1C	0.5	88.3	86.0	nt	i	-55.6	nt
Cc1n[nH]c(C)c1C(=O)CC1(O)C(=O)N(CCc2ccccc2)c2ccc(Br)cc21 (configuration not stated)	-1.4	89.9	104.4	nt	i	-20.0	nt
CCN(CC)c1ccc(/C=N/NC(=O)c2cccc(S(=O)(=O)N3CCOCC3)c2)c(O)c1	100.1*	nt	nt	-6.39	i	nt	-31.0
COc1ccc2c(c1)S(=O)(=O)c1ccccc1N2	nt	nt	nt	0.02	nt	nt	nt
COc1ccc(C(=O)/C=C/Nc2ccc([N+](=O)[O-])cc2C)cc1OC	-6.2	86.7	96.6	-0.72	i	9.1	nt
Cc1ccc([N+](=O)[O-])cc1N=Nc1c(-c2ccc([N+](=O)[O-])cc2)[nH]n(C(N)=S)c1=O	88.1*	nt	nt	-1.32	i	nt	-4.7
CC1=CC2(O)OCCN(CCO)C2=CC1=O (configuration not stated)	99.0*	96.2	94.1	nt	i	4.0	-10.1
C#CCN1C(=O)C(O)(CC(=O)/C=C/C=C/c2ccccc2)c2ccccc21 (configuration not stated)	-3.7	nt	nt	0.38	i	-72.7	nt
c1ccc(C(Cc2nc(-c3ccncc3)no2)c2ccccc2)cc1	69.8*	29.1	27.2	1.32	i	?	11.0
Cc1ccc(-c2cc3cccc[n+]3cc2-c2ccc(C)cc2)cc1	100.3*	5.9	3.2*	?	i	13.3	91.0*
CCOC(=O)C1(Cc2ccccc2C(F)(F)F)CCN(Cc2ccon2)CC1	nt	nt	nt	-0.19	nt	nt	nt
N#Cc1cnn2c(-c3ccccc3)ccnc12	3.7	115.8	112.4	-1.05	i	-25.0	nt
O=C(N/N=C/c1ccco1)c1ccccn1	-3.3	89.2	94.8	1.27	i	nt	nt
CNCCCC1c2ccccc2C=Cc2ccccc21	56.5*	58.8	67.7	nt	i	-9.1	-9.2
Nc1ccc2nc(SCc3ccc([N+](=O)[O-])cc3)sc2c1	68.6*	86.9	95.8	-0.04	i	nt	11.3
CC(C)(C)c1ccc(-n2nc(C#N)c(Cl)cc2=O)cc1	100.5*	nt	nt	-0.04	i	nt	92.3*
Cc1c(CCOC(=O)CC23CC4CC(CC(C4)C2)C3)sc[n+]1CC(=O)c1ccccc1	90.9*	nt	nt	-2.03	i	nt	22.7
O=C(NCCN1C(=O)C2C3C=CC(C3)C2C1=O)Nc1ccc(Br)cc1 (configuration not stated)	-1.6	97.5	98.4	-0.61	i	nt	nt
O=C(c1ccc2c(c1)OCO2)C1CCCN(Cc2cc(F)ccc2-n2cccn2)C1 (configuration not stated)	39.9	nt	nt	-0.48	i	nt	nt
CCN1CCCC1CN=Cc1c(O)n(-c2ccccc2)c(=O)c2ccccc12 (configuration not stated)	55.4*	94.8	100.8	-0.15	i	-81.8	3.4
CN(c1ccccc1)c1ccc(/C=C(\C#N)c2nnc3n2CCCCC3)cc1[N+](=O)[O-]	56.0*	43.0	43.5	-0.55	i	nt	14.2
SMILES	L major viab	PTEN del growth	bCat KO growth	Ins promoter up	Autophagy mod	Insulin prom inh	Lmaj promast 1uM
O=C(CSc1nnc(Cc2ccccc2)o1)NC1CCCCC1	-7.5	109.5	111.6	-0.59	i	-76.2	nt
CCOC(=O)C(CC)n1cnc2sc3c(c2c1=O)CCC3 (configuration not stated)	-6.6	91.0	83.1	-0.32	i	-33.3	nt
COCC1CCCN(C(=O)c2ccc(OC3CCN(Cc4ccccn4)CC3)cc2)C1 (configuration not stated)	-3.7	nt	nt	-0.69	i	nt	nt
Cc1nc(NCc2ccco2)[nH]c(=O)c1CCC(C)C	14.7	88.4	96.4	-0.04	i	10.7	nt
CCn1c(C)nc2cc(C(=O)NNC(=S)Nc3ccc(C)cc3)ccc21	nt	nt	nt	-0.32	nt	nt	nt
COc1ccccc1NC(=O)N(Cc1ccccc1)c1ccccn1	30.6	115.4	92.2	-1.3	i	-4.5	nt
Cc1ccc(CNc2ccc(N3CCOCC3)cc2)s1	80.7*	101.9	100.0	-0.77	i	?	-6.5
CCOc1ccc(-c2noc(-c3cccnc3)n2)cc1OC	70.8*	99.0	104.8	0.93	i	nt	46.2
N#CCSc1nnc(N)s1	-0.5	84.2	88.3	1.83	i	0.0	nt
CCOC(=O)c1ccc(N=c2sc(C(=O)OC)cc(=O)n2Cc2ccco2)cc1	99.6*	2.2*	2.2*	0.09	i	nt	46.4
COC(=O)C(CC(=O)c1ccc(Br)cc1)n1ccnc1 (configuration not stated)	78.8*	2.7*	2.6*	0.16	i	26.7	26.1
COc1ccccc1C(=O)OCCN1CCOCC1	-3.4	96.2	94.1	-0.19	i	-2.8	nt
O=C1NC(c2cc(Cl)cc([N+](=O)[O-])c2O)Nc2ccccc21 (configuration not stated)	nt	nt	nt	0.53	nt	nt	nt
CC(C)c1ccc(NC(=O)CCNS(=O)(=O)c2cccc3nsnc23)cc1	1.7	109.8	99.4	-1.32	i	nt	nt
CS(=O)(=O)N(CC(=O)N1CCCCC1)c1ccc2c(c1)OCO2	7.1	90.8	98.4	1.03	i	-13.6	nt
Cc1ccc(S(=O)(=O)/N=C(\CCl)N2CCOCC2)cc1	87.2*	56.7	54.2	0.58	i	-128.6	48.9
COc1ccc(NC(=O)c2sccc2SCc2cccc(C(F)(F)F)c2)cc1	99.7*	85.6	84.6	-0.26	i	-22.7	-4.3
CCCc1n[nH]c2c1/C(=N/O)CC(c1ccccc1)C2 (configuration not stated)	80.9*	54.9	58.9	0.71	i	-100.0	59.1*
CNc1cncc(C(=O)O)c1	1.8	nt	nt	-0.48	i	-5.6	nt
FC(F)(F)c1cccnc1Oc1ccc(C2=NCCS2)cc1	nt	nt	nt	-0.16	nt	nt	nt
COC(=O)CN1C(c2ccc(Cl)cc2)=Nc2ccc(Cl)cc2C1c1ccccc1 (configuration not stated)	64.8*	53.9	60.1	0.03	i	nt	48.0
COc1cc(Cl)ccc1NC(=O)COc1ccccc1C(=O)N1CCN(c2ccc(O)cc2)CC1	62.8*	71.0	83.4	nt	i	78.6*	4.9
CCC(C)Nc1nc(N)c([N+](=O)[O-])c(NCCO)n1 (configuration not stated)	nt	nt	nt	0.08	nt	nt	nt
Cc1ccc(Cn2nc(C)c(NC(=O)c3noc4c3CCCCC4)c2C)cc1	15.3	90.7	79.9	1.19	i	-226.9	nt
O=S(=O)(NC(=NCCc1ccc(Cl)cc1)c1ccccc1Cl)c1cccs1	99.9*	nt	nt	-1.62	i	nt	-4.5

Compound activity (PubChem)
